Experimental data published in the supplement of paper PMC8728848.
The entries come from a sample that favours the strongest signals as a whole.

Tests used:
Assay in all cases: glycan array binding signal (z-score within array); higher = stronger binding
Settings in all cases: glycan notation: IUPAC condensed, linker removed
Fuc(a1-2)Gal(b1-4)GlcNAc = target: Fuc(a1-2)Gal(b1-4)GlcNAc
Outline: (§1)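 From the Consortium for Functional Glycomics database, 3228 arrays were curated, keeping only those whose protein sequence was available. Binding is given as a within-array Z-score averaged across arrays sharing a protein sequence and across linkers. Negative Z-scores can be read as non-binding.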

[1] = target: Fuc(a1-2)Gal(b1-4)GlcNAc(b1-3)Gal(b1-4)GlcNAc(b1-3)Gal(b1-4)GlcNAc
Outline: as §1

[2] = target: Fuc(a1-2)Gal(b1-4)[Fuc(a1-3)]GlcNAc
Outline: as §1

Fuc(a1-2)Gal6S(b1-4)Glc = target: Fuc(a1-2)Gal6S(b1-4)Glc
Outline: as §1

[3] = target: Fuc(a1-2)Gal6S(b1-4)GlcNAc
Outline: as §1

[4] = target: Fuc(a1-2)[Gal(a1-3)]Gal(b1-4)GlcNAc
Outline: as §1

[5] = target: Fuc(a1-2)[GalNAc(a1-3)]Gal(b1-3)GlcNAc(b1-2)Man(a1-3)[Fuc(a1-2)[GalNAc(a1-3)]Gal(b1-3)GlcNAc(b1-2)Man(a1-6)]Man(b1-4)GlcNAc(b1-4)GlcNAc
Outline: as §1

[6] = target: Fuc(a1-2)[GalNAc(a1-3)]Gal(b1-4)GlcNAc
Outline: as §1

[7] = target: Fuc(a1-3)[Gal(b1-4)]GlcNAc(b1-2)Man(a1-6)[Gal(b1-4)GlcNAc(b1-2)Man(a1-3)]Man(b1-4)GlcNAc(b1-4)GlcNAc
Outline: as §1

[8] = target: Gal(a1-3)Gal(b1-3)GlcNAc(b1-2)Man(a1-3)[Gal(a1-3)Gal(b1-3)GlcNAc(b1-2)Man(a1-6)]Man(b1-4)GlcNAc(b1-4)GlcNAc
Outline: as §1

[9] = target: Gal(a1-4)Gal(b1-3)GlcNAc(b1-2)Man(a1-3)[Gal(a1-4)Gal(b1-3)GlcNAc(b1-2)Man(a1-6)]Man(b1-4)GlcNAc(b1-4)GlcNAc
Outline: as §1

[10] = target: Gal(a1-4)Gal(b1-4)GlcNAc(b1-2)Man(a1-3)[Gal(a1-4)Gal(b1-4)GlcNAc(b1-2)Man(a1-6)]Man(b1-4)GlcNAc(b1-4)GlcNAc
Outline: as §1

Gal(b1-3)Gal = target: Gal(b1-3)Gal
Outline: as §1

Gal(b1-3)Gal(b1-4)GlcNAc = target: Gal(b1-3)Gal(b1-4)GlcNAc
Outline: as §1

[11] = target: Gal(b1-3)GalNAc(a1-3)[Fuc(a1-2)]Gal(b1-4)GlcNAc
Outline: as §1

[12] = target: Gal(b1-3)GlcNAc(b1-3)Gal(b1-4)GlcNAc(b1-6)[Gal(b1-3)GlcNAc(b1-3)]Gal(b1-4)Glc
Outline: as §1

[13] = target: Gal(b1-4)GlcNAc(a1-6)Gal(b1-4)GlcNAc
Outline: as §1

[14] = target: Gal(b1-4)GlcNAc(b1-2)Man(a1-3)[GlcNAc(b1-2)Man(a1-6)]Man(b1-4)GlcNAc(b1-4)GlcNAc
Outline: as §1

[15] = target: Gal3S(b1-4)[Fuc(a1-3)]Glc
Outline: as §1

[16] = target: GlcNAc(a1-4)Gal(b1-4)GlcNAc(b1-3)Gal(b1-4)Glc
Outline: as §1

[17] = target: GlcNAc(b1-2)[GlcNAc(b1-4)]Man(a1-3)[GlcNAc(b1-2)Man(a1-6)]Man(b1-4)GlcNAc(b1-4)GlcNAc
Outline: as §1

[18] = target: GlcNAc(b1-3)Gal(b1-4)GlcNAc
Outline: as §1

[19] = target: GlcNAc(b1-3)[GlcNAc(b1-4)][GlcNAc(b1-6)]GlcNAc
Outline: as §1

[20] = target: Man(a1-2)Man(a1-3)[Man(a1-2)Man(a1-6)]Man
Outline: as §1

[21] = target: Man(a1-2)Man(a1-3)[Man(a1-2)Man(a1-6)]Man(a1-6)[Man(a1-2)Man(a1-2)Man(a1-3)]Man
Outline: as §1

[22] = target: Neu5Ac(a2-3)Gal(b1-3)GlcNAc(b1-2)Man(a1-3)[Neu5Ac(a2-3)Gal(b1-3)GlcNAc(b1-2)Man(a1-6)]Man(b1-4)GlcNAc(b1-4)GlcNAc
Outline: as §1

[23] = target: Neu5Ac(a2-3)Gal(b1-3)GlcNAc(b1-3)Gal(b1-3)GlcNAc
Outline: as §1

[24] = target: Neu5Ac(a2-3)Gal(b1-3)GlcNAc(b1-3)Gal(b1-4)GlcNAc
Outline: as §1

[25] = target: Neu5Ac(a2-3)Gal(b1-3)[Neu5Ac(a2-3)Gal(b1-4)]GlcNAc
Outline: as §1

[26] = target: Neu5Ac(a2-3)Gal(b1-4)GlcNAc(b1-2)Man(a1-3)[GlcNAc(b1-2)Man(b1-4)GlcNAc(b1-2)Man(a1-6)]Man(b1-4)GlcNAc(b1-4)GlcNAc
Outline: as §1

[27] = target: Neu5Ac(a2-3)Gal(b1-4)GlcNAc(b1-2)Man(a1-3)[Neu5Ac(a2-6)Gal(b1-4)GlcNAc(b1-2)Man(a1-6)]Man(b1-4)GlcNAc(b1-4)GlcNAc
Outline: as §1

[28] = target: Neu5Ac(a2-3)Gal(b1-4)[Fuc(a1-3)]GlcNAc(b1-3)Gal(b1-4)[Fuc(a1-3)]GlcNAc(b1-3)Gal(b1-4)[Fuc(a1-3)]GlcNAc
Outline: as §1

Neu5Ac(a2-6)Gal(b1-4)Glc = target: Neu5Ac(a2-6)Gal(b1-4)Glc
Outline: as §1

[29] = target: Neu5Ac(a2-6)Gal(b1-4)GlcNAc(b1-3)Gal(b1-4)GlcNAc(b1-3)Gal(b1-4)GlcNAc
Outline: as §1

[30] = target: Neu5Ac(a2-6)Gal(b1-4)GlcNAc(b1-3)GalNAc
Outline: as §1

[31] = target: Neu5Ac(a2-6)GalNAc(b1-4)GlcNAc
Outline: as §1

B1: Mincle (Homo sapiens), Q9ULY5 (protein)
chain: MNSSKSSETQCTERGCFSSQMFLWTVAGIPILFLSACFITRCVVTFRIFQTCDEKKFQLPENFTELSCYNYGSGSVKNCCPLNWEYFQSSCYFFSTDTISWALSLKNCSAMGAHLVVINSQEEQEFLSYKKPKMREFFIGLSDQVVEGQWQWVDGTPLTKSLSFWDVGEPNNIATLEDCATMRDSSNPRQNWNDVTCFLNYFRICEMVGINPLNKGKSL
glycan array binding signal (z-score) (Fuc(a1-2)Gal(b1-4)GlcNAc): -0.329 | glycan array binding signal (z-score) [1]: 0.144 | glycan array binding signal (z-score) [2]: -0.37 | glycan array binding signal (z-score) (Fuc(a1-2)Gal6S(b1-4)Glc): -0.325 | glycan array binding signal (z-score) [3]: -0.106 | glycan array binding signal (z-score) [4]: -0.111 | glycan array binding signal (z-score) [5]: 0.062 | glycan array binding signal (z-score) [6]: -0.289 | glycan array binding signal (z-score) [7]: 5.4 | glycan array binding signal (z-score) [8]: 4.69 | glycan array binding signal (z-score) [9]: 0.054 | glycan array binding signal (z-score) [10]: 3.26 | glycan array binding signal (z-score) (Gal(b1-3)Gal): -0.357 | glycan array binding signal (z-score) (Gal(b1-3)Gal(b1-4)GlcNAc): -0.566 | glycan array binding signal (z-score) [11]: -0.127 | glycan array binding signal (z-score) [12]: 6.4 | glycan array binding signal (z-score) [13]: -0.484 | glycan array binding signal (z-score) [14]: 0.969 | glycan array binding signal (z-score) [15]: -0.146 | glycan array binding signal (z-score) [16]: -0.295 | glycan array binding signal (z-score) [17]: -0.194 | glycan array binding signal (z-score) [18]: -0.245 | glycan array binding signal (z-score) [19]: -0.38 | glycan array binding signal (z-score) [20]: 0.813 | glycan array binding signal (z-score) [21]: 5 | glycan array binding signal (z-score) [22]: -0.71 | glycan array binding signal (z-score) [23]: -0.197 | glycan array binding signal (z-score) [24]: -0.575 | glycan array binding signal (z-score) [25]: -0.483 | glycan array binding signal (z-score) [26]: 3.33 | glycan array binding signal (z-score) [27]: 2.53 | glycan array binding signal (z-score) [28]: -0.324 | glycan array binding signal (z-score) (Neu5Ac(a2-6)Gal(b1-4)Glc): -0.181 | glycan array binding signal (z-score) [29]: -0.394 | glycan array binding signal (z-score) [30]: 0.372 | glycan array binding signal (z-score) [31]: -0.184
